Assay results: PubChem BioAssay (NCATS)
Results filed as inconclusive are left out. Activity calls are given as the source filed them. Unless noted, calls follow the shape of the full dose curve.

Legend:
[1] = biological target: Peroxisome proliferator-activated receptor delta (Homo sapiens) (UniProt Q03181); assay: qHTS assay for small molecule agonists of peroxisome proliferator-activated receptor delta signaling (AID 588534)
Method in brief: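 Fluorescence from CCF4 substrate cleavage by beta-lactamase reporter, read 2 hrs at RT, measured agonist activity. Compounds were tested with 18 hrs exposure at 37 C. Concentration-response data fitted to Hill equation.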

[2] = qHTS for Inhibitors of the Functional Ribonucleoprotein Complex (vRNP) of Lassa (LASV) Arenavirus: LASV Primary Screen - GLuc reporter signal (AID 1347082; calls by dose curve; tested in HEK293 reporter line; also: series mostly up to about 57 µM; nearly all actives have a fitted effect of over 60% in size)
[3] = qHTS for Inhibitors of the Functional Ribonucleoprotein Complex (vRNP) of Lassa (LASV) Arenavirus: Viability assay - alamar blue signal for LASV Primary Screen (AID 1347083; calls by dose curve; tested in HEK293 reporter line; also: series mostly up to about 57 µM; nearly all actives have a fitted effect of over 80% in size)
[4] = qHTS for Inhibitors of the Functional Ribonucleoprotein Complex (vRNP) of Lymphocytic Choriomeningitis Arenaviruses (LCMV): Viability assay - alamar blue signal for LCMV Primary Screen (AID 1347085; calls by dose curve; tested in HEK293 reporter line; also: series mostly up to about 57 µM; nearly all actives have a fitted effect of over 80% in size)
[5] = biological target: Nucleoprotein (Lymphocytic choriomeningitis virus (strain Armstrong)) (UniProt P09992); assay: qHTS for Inhibitors of the Functional Ribonucleoprotein Complex (vRNP) of Lymphocytic Choriomeningitis Arenaviruses (LCMV): LCMV Primary Screen - GLuc reporter signal (AID 1347086); also: series mostly up to about 57 µM; nearly all actives have a fitted effect of over 70% in size
[6] = biological target: Voltage-gated inwardly rectifying potassium channel KCNH2 (Homo sapiens) (UniProt Q12809); assay: qHTS Assay for Small Molecule Inhibitors of the Human hERG Channel Activity (AID 588834; active = well fitted inhibition curve with a large enough effect;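 also: top concentration of the series differs between compounds; lower thallium flux fluorescence means stronger hERG block; nearly all actives have a fitted effect of over 50% in size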)
Method in brief: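 hERG-BacMam U2OS, 2000 cells/well; 0.7X FluxOR loading 1 hr RT dark; cpd ~10 min 37 °C; stim buffer; FDSS fluorescence 2 min @ 1 s; AC50 Hill fit.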

[7] = biological target: Luciferin 4-monooxygenase (Photinus pyralis) (UniProt P08659); assay: Biochemical firefly luciferase enzyme assay for NPC (AID 624030; active = well fitted inhibition curve with a large enough effect;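 also: purified P. pyralis luciferase at 10 nM with luciferin and ATP substrate; series mostly up to about 59 µM; nearly all actives have a fitted effect of over 70% in size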)
Method in brief: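 Counter-screen for direct inhibition of the luciferase enzyme by approved-drug library compounds, run at 10 nM enzyme in 50 mM Tris acetate (final). Luminescence was read within 5 min of enzyme-buffer addition and normalized to PTC124 versus DMSO (0%).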

Measured: Potency

Chain of Peroxisome proliferator-activated receptor delta (Homo sapiens) (Q03181 whole entry, looked up): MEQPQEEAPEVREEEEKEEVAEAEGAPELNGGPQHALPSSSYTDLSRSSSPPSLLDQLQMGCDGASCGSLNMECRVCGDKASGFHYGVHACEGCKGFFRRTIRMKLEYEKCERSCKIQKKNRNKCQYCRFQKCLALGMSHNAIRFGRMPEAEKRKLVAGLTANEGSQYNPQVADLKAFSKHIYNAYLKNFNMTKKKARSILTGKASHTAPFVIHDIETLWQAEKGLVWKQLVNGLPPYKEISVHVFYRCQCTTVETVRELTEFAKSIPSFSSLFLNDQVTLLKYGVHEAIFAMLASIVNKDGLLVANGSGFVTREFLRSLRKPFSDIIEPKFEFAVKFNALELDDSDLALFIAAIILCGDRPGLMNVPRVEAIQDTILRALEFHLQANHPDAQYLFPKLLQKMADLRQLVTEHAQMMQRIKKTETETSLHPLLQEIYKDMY
Chain of Nucleoprotein (Lymphocytic choriomeningitis virus (strain Armstrong)) (P09992 whole entry, looked up): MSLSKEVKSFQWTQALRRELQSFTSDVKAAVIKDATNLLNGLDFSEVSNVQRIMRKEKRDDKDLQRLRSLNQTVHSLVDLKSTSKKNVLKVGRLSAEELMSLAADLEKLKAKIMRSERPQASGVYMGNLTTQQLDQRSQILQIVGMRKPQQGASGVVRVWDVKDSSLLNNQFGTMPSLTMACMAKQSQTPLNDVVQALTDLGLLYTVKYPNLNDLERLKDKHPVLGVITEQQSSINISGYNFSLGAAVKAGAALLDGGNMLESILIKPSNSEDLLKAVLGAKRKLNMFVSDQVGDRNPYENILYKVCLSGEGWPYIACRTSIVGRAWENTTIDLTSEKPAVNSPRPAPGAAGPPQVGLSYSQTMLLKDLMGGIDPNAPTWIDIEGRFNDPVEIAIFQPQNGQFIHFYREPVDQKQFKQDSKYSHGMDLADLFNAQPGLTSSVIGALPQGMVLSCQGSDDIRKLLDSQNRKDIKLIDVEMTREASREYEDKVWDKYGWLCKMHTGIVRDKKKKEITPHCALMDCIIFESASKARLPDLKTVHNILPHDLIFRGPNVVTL
Chain of Voltage-gated inwardly rectifying potassium channel KCNH2 (Homo sapiens) (Q12809 whole entry, looked up): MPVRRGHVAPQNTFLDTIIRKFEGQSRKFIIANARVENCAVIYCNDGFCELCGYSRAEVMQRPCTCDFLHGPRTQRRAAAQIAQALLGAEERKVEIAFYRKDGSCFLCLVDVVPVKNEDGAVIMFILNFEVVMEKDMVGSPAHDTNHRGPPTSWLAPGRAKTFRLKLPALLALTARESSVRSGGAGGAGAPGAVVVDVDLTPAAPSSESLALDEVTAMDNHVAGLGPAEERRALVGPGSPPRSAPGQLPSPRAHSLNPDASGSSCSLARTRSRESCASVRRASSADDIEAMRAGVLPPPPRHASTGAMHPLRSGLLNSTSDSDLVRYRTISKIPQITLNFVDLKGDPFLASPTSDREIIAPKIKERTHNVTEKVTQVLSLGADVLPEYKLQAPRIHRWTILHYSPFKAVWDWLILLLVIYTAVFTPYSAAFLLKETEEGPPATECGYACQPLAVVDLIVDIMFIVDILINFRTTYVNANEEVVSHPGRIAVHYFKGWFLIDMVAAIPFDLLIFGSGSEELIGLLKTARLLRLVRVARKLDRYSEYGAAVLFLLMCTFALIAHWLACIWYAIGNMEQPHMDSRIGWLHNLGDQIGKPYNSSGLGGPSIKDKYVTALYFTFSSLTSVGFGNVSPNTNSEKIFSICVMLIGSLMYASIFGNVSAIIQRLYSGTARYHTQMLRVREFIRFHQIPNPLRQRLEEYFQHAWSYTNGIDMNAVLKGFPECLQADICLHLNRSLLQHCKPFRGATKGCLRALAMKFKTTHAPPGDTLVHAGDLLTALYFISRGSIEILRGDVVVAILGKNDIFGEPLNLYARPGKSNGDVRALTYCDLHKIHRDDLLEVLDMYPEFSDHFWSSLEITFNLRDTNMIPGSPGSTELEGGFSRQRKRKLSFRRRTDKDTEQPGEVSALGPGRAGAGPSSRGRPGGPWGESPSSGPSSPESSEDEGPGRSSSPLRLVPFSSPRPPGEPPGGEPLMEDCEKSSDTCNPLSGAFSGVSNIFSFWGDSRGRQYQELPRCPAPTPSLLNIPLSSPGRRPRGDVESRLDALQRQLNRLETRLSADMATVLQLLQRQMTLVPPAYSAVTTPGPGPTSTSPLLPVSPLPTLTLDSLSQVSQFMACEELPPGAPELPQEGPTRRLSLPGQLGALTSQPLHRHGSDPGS
Chain of Luciferin 4-monooxygenase (Photinus pyralis) (P08659 whole entry, looked up): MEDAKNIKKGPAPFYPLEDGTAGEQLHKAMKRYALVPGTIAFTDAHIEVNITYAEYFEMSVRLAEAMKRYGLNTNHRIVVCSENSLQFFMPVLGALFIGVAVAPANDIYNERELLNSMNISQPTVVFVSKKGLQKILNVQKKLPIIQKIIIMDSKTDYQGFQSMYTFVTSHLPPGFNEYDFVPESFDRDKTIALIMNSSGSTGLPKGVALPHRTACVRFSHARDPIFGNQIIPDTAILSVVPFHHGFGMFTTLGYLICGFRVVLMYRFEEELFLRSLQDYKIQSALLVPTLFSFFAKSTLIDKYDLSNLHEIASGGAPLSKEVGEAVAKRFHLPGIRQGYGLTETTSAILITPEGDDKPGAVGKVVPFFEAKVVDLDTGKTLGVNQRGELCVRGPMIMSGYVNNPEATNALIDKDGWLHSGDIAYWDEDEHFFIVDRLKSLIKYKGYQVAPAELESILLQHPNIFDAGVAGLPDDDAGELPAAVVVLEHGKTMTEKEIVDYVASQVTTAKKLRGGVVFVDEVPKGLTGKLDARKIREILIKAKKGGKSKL

O=C(Nc1ccccc1)Nc1ccccc1
not listed: [6] | [7]
inactive: all other assays above

O=C(O)/C=C/C(=O)O
inactive: all assays above

O=C(OCc1ccccc1)c1ccccc1O
not listed: [6] | [7]
inactive: all other assays above

C=CC(=C)CCC=C(C)C
not listed: [6] | [7]
inactive: all other assays above
